Assay [1] addresses Nuclear receptor subfamily 1 group I member 2 (Mus musculus) (UniProt O54915). Nature of the assay: ATG_mPXR_XSP2: Attagene TRANS-FACTORIAL Multi-Species (XSP1) HepG2 Assay for mouse Pregnane X Receptor (PXR) (AID 2283831). The essentials:
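Reporter transcripts were quantified by RT-PCR, FAM primer extension, HpaI digestion and capillary electrophoresis after 24 h of chemical exposure in transiently transfected HepG2 cells carrying chimeric receptor-GAL4 constructs; DMSO served as baseline.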

A short description of assay [2]: ATG_M_61_XSP2: Attagene TRANS-FACTORIAL Multi-Species (XSP2) HepG2 Assay for M61 Transcription Factor (Internal Marker) (AID 2283835; active = hit-call score of the fitted dose curve at least 0.9, where 1 is the maximum; inactive = score below 0.9;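 also: active means a rise in signal above the DMSO baseline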). The method, then: ATG_XSP2_multi-species_TRANS is a cell-based, multiplexed assay created by modifying the existing Attagene TRANS-FACTORIAL system to include a panel of nuclear receptors from some or all the following species: human (Homo sapiens), mouse (Mus musculus), frog (Xenopus laevis), zebrafish (Danio rerio), chicken (Gallus gallus), and turtle (Chrysemys picta). The ECOTOX-FACTORIAL format uses HepG2, a human liver cell line, with measurements taken at 24 hours after chemical dosing in a 24-well plate. Xsp2 included 3 nM 6-alpha-fluorotestosterone and 1.5 nM norgestrel to stimulate the androgen receptor.ATG_M_61_XSP2 is one of 29 assay components measured or calculated from the ATG_XSP2_multi-species_TRANS assay. It is designed to make measurements of mRNA induction, a form of inducible reporter, as detected with fluorescence intensity signals by Reverse transcription polymerase chain reaction (RT-PCR) and Capillary electrophoresis technology.This assay endpoint, ATG_M_61_XSP2, was analyzed in the positive analysis fitting direction relative to DMSO as the negative control and baseline of activity. Using a type of inducible reporter, measures of mRNA for gain-of-signal activity can be used to understand the background control at the transcription factor-level as they relate to the gene. Furthermore, this assay endpoint can be referred to as a secondary readout, because this assay has produced multiple assay endpoints where this one serves a background control function. To generalize the intended target to other relatable targets, this assay endpoint is annotated to the background measurement intended target family, where the subfamily is internal marker.
Human liver HepG2 cells are transiently transfected with multiple reporter transcription units (MRTUs) in 6-well plates using FuGene 6 reagent (Roche; 3 ml FuGene/1 mg DNA). The MRTU constructs are regulated by a cis-regulating element (promoter). […] A major difference between the CIS and TRANS system is that in CIS activities of endogenous TFs are measured, whereas the TRANS assay evaluates changes in activities of exogenous, chimeric NR-Gal4 proteins. […] At the end of 24 hour incubation, total RNA was isolated using TriZol reagent (Invitrogen). The isolated RNA is then reverse-transcribed using oligo(dT) primer and Mo-MLV reverse transcriptase (Invitrogen) with DNAse I (Ambion) treatment for 30 min. The one-tenth of the produced cDNA was amplified by PCR using Taq DNA polymerase (Invitrogen) and two reporter sequence-specific primers. The PCR products were fluorescently labeled by primer extension with 6-arboxyfluorescein (6-FAM) 5'-labeled reporter sequence-specific primer (2 min at 95 C, 20 s at 68 C and 10 min at 72 C) and these products were digested with 5U of HpaI (New England Biolabs) for 2h at 37 C. The fragments were purified using Qiaquick PCR columns (Qiagen), analyzed on an ABI 3130xL genetic analyzer (Applied Biosystems) with peak positions identified by using a set of X-rhodamine (ROX)-labeled MapMarker1000 molecular weight standards (BioVentures). The raw capillary electrophoresis data was processed using Attagraph software (Attagene).

Assay [3] deals with human Thyroid hormone Receptor alpha (TRa), THRA (gene 7067) (UniProt P10827). Nature of the assay: ATG_hTRa_XSP2: Attagene TRANS-FACTORIAL Multi-Species (XSP2) HepG2 Assay for human Thyroid hormone Receptor alpha (TRa) (AID 2283838). In short, it runs like this: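 HepG2 cells were transiently transfected with GAL4-UAS reporter units for chimeric human TRa-Gal4 and dosed for 24 hours, with 3 nM 6-alpha-fluorotestosterone and 1.5 nM norgestrel present. Reporter mRNA was quantified by RT-PCR, FAM labelling and capillary electrophoresis, with gain of signal fitted versus DMSO.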
human Thyroid hormone Receptor alpha (TRa), THRA (gene 7067), sequence (P10827 whole entry, looked up, the tested form may be a part): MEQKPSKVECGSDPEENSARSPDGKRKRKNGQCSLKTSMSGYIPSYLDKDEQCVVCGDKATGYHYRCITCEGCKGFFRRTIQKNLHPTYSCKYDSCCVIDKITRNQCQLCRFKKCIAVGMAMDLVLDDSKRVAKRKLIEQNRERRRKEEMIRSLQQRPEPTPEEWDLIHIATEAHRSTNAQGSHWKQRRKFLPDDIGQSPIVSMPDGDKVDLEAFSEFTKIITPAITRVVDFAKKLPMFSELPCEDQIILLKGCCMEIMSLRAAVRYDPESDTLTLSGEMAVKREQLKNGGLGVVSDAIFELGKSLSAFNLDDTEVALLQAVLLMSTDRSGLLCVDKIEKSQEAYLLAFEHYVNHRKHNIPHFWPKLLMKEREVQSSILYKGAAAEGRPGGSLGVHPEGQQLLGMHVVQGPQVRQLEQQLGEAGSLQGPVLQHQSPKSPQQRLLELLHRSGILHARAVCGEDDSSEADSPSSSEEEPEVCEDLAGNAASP

Assay [4] concerns the target human Thyroid hormone Receptor beta (TRb), THRB (gene 7068) (UniProt P10828). Description: ATG_hTRb_XSP2: Attagene TRANS-FACTORIAL Multi-Species (XSP2) HepG2 Assay for human Thyroid hormone Receptor beta (TRb) (AID 2283840).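 Also: actives raise reporter mRNA so potency reflects agonist-like gain of signal.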 In short, it runs like this: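 Transient transfection of human HepG2 with multi-species NR-Gal4/GAL4-UAS reporter constructs; 24 h compound treatment; RNA isolation, reverse transcription, PCR and HpaI digest; capillary electrophoresis of labeled fragments; activity fitted upward versus DMSO.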

The subject of assay [5] is Sodium/Iodide Symporter (NIS), SLC5A5 (gene 6528). Nature of the assay: CPHEA_Stoker_NIS_Inhibition_RAIU: CPHEA's Radioactive Iodide Uptake (RAIU) Assay for Sodium/Iodide Symporter (NIS) Inhibition, Stoker and Laws Labs (AID 2283841). In short, it runs like this:
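Test chemicals, six concentrations from 0.001 to 100uM in 0.5% DMSO, were co-incubated with carrier-free 125I (final 329pM) on hNIS-HEK293T-EPA monolayers in pH 7.4 HEPES-buffered HBSS. Plates stood 2 hours at room temperature, then were washed cold and counted.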

For assay [6], the target named is zebrafish Thyroid Hormone Receptor alpha (TRa), thraa (gene 30670) (UniProt Q98867). Nature of the assay: ATG_zfTRa_XSP2: Attagene TRANS-FACTORIAL Multi-Species (XSP1) HepG2 Assay for zebrafish Thyroid Hormone Receptor alpha (TRa) (AID 2283832).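 Also: actives raise zebrafish TRa-Gal4 reporter transcript above DMSO baseline.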 The essentials:
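HepG2 transiently transfected with GAL4-UAS reporter units and chimeric zebrafish TRa-Gal4; reporter mRNA quantified after 24 h dosing by RT-PCR, HpaI digestion and capillary electrophoresis fluorescence. Gain of signal vs DMSO; XSP2 medium contains 3 nM 6-alpha-fluorotestosterone, 1.5 nM norgestrel.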

For assay [7], the system named is turtle Thyroid Hormone Receptor, alpha (TRa), gene 101949057. Nature of the assay: ATG_trTRa_XSP2: Attagene TRANS-FACTORIAL Multi-Species (XSP1) HepG2 Assay for turtle Thyroid Hormone Receptor, alpha (TRa) (AID 2283834).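 Also: hits raise reporter mRNA over the DMSO baseline so AC50 marks activators.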 In short, it runs like this: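 Transfection of HepG2 with multiple reporter transcription units, then chemical dosing for 24 h. Total RNA was reverse-transcribed, reporter sequences PCR-amplified and FAM-labelled, then sized by capillary electrophoresis. DMSO served as baseline.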

For assay [8], the target named is zebrafish Thyroid Hormone Receptor beta (TRb), thrb (gene 30607) (UniProt Q9PVE4). Nature of the assay: ATG_zfTRb_XSP2: Attagene TRANS-FACTORIAL Multi-Species (XSP1) HepG2 Assay for zebrafish Thyroid Hormone Receptor beta (TRb) (AID 2283836). The essentials:
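HepG2 cells transiently transfected with chimeric zebrafish TRb-GAL4 reporter units, dosed 24 h with 3 nM 6-alpha-fluorotestosterone and 1.5 nM norgestrel present. Reporter mRNA quantified by RT-PCR and capillary electrophoresis; gain fitted against DMSO.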

In assay [9] the test system is zebrafish Peroxisome Proliferator-activated Receptor gamma (PPARg), gene 557037. Description: ATG_zfPPARg_XSP2: Attagene TRANS-FACTORIAL Multi-Species (XSP2) HepG2 Assay for zebrafish Peroxisome Proliferator-activated Receptor gamma (PPARg) (AID 2283833).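 Also: actives increase reporter signal over DMSO so AC50 reflects activation.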 In short, it runs like this:
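Multi-species TRANS format in HepG2, 24 h dosing; medium also contained 3 nM 6-alpha-fluorotestosterone and 1.5 nM norgestrel to stimulate androgen receptor. Zebrafish PPARg-GAL4 induced reporter mRNA was measured by RT-PCR/capillary electrophoresis.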

The nature of assay [10]: ATG_XTT_Cytotoxicity_XSP2: Cytotoxicity Assessment in the Attagene TRANS-FACTORIAL Multi-Species (XSP2) HepG2 Assay (AID 2283837). In short, it runs like this: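 HepG2 cells, transiently transfected with multiple reporter constructs, exposed to chemical for 24 h. Cell number assessed with XTT fluorescence read-out; loss of signal fitted relative to DMSO.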

Values joined by “and” are separate entries in the source; they are usually repeats but may differ in a detail not shown here. Equal entries are not always repeated. Results filed as inconclusive are left out. Where a structure was tested more than once in an assay, its records may differ in their call. Active and inactive are the calls of the source. The calls were made as follows, unless noted: active = hit-call score of the fitted dose curve at least 0.9, where 1 is the maximum; inconclusive = response in the unintended direction; inactive = score below 0.9.

zebrafish Thyroid Hormone Receptor beta (TRb), thrb (gene 30607), sequence (Q9PVE4 whole entry, looked up, the tested form may be a part): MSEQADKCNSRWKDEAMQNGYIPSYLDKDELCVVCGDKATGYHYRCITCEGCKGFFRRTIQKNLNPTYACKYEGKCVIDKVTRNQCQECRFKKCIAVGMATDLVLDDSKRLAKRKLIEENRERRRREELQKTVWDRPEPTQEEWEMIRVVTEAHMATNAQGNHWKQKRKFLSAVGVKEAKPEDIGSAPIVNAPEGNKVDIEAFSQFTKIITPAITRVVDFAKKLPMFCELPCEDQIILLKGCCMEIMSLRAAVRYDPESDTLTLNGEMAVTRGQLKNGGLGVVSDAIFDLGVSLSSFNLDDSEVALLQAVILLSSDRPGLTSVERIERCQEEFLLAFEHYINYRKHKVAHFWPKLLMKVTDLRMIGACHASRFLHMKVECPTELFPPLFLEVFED
human Thyroid hormone Receptor beta (TRb), THRB (gene 7068), sequence (P10828 whole entry, looked up, the tested form may be a part): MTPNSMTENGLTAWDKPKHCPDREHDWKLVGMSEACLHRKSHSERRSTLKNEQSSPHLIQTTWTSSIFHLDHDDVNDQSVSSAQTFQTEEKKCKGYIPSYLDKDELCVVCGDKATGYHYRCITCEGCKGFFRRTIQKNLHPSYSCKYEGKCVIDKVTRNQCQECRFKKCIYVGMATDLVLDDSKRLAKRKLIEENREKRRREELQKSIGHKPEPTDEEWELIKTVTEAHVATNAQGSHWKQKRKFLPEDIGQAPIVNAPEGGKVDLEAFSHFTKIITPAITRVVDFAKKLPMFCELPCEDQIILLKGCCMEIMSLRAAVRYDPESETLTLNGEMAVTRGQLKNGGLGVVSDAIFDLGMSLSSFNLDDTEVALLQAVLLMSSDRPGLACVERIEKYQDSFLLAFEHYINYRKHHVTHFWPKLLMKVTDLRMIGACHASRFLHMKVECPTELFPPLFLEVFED
zebrafish Thyroid Hormone Receptor alpha (TRa), thraa (gene 30670), sequence (Q98867 whole entry, looked up, the tested form may be a part): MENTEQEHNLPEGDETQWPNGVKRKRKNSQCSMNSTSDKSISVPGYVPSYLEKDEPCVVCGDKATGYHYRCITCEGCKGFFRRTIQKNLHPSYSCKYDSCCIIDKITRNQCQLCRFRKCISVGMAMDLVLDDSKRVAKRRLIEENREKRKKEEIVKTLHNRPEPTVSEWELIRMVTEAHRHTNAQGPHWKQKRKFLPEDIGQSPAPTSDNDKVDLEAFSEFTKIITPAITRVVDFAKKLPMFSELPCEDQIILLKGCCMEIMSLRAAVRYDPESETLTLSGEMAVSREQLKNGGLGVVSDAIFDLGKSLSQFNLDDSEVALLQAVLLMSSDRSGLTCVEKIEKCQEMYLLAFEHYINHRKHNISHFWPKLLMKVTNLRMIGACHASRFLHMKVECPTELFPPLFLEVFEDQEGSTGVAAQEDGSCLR
Nuclear receptor subfamily 1 group I member 2 (Mus musculus), sequence (O54915 whole entry, looked up, the tested form may be a part): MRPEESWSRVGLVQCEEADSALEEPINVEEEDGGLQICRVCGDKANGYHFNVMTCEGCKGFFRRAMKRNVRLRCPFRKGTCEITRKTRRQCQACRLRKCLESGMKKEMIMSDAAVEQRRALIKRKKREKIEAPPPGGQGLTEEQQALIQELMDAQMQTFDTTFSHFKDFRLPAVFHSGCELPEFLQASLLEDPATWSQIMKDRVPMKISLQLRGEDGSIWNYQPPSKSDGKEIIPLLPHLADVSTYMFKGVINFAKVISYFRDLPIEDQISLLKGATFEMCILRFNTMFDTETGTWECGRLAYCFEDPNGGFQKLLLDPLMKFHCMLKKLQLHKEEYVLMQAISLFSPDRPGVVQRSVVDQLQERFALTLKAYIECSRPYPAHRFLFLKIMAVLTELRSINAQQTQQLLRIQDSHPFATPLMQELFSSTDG

As for `Clc1ccc(C(c2ccccc2Cl)C(Cl)(Cl)Cl)cc1` (stereo unspecified), the AC50 in assay [1] is 5.09 µM (active). Moreover, the outcome in [2], in assay [3] and in [4] was inactive.
In the case of `CCC(C)c1cc([N+](=O)[O-])cc([N+](=O)[O-])c1O` (stereo unspecified), the outcome in assay [5] was inactive.
As for `CC(C)(O)C(=O)Nc1ccc([N+](=O)[O-])c(C(F)(F)F)c1`, the call in [1], in assay [6], in assay [7], in [2], in [8] and in assay [3] was inactive. For the same molecule, the molecule was called inactive in assay [4].
For `O=S(=O)(O)C(F)(F)C(F)(F)C(F)(F)C(F)(F)C(F)(F)C(F)(F)F`, the AC50 in assay [5] is 23.3 µM (active) and 7.48 µM (active) and 2.33 µM (active).
`O=NN(c1ccccc1)c1ccccc1`: in assay [5], the result was inactive.
For `CCOC(=O)C(O)(c1ccc(Cl)cc1)c1ccc(Cl)cc1`, the half-maximal activity concentration (AC50) was 7.9 µM (active) and 8.04 µM (active) in assay [1]; 100 µM (active) in [10]; 55.6 µM (active) in assay [3]. Also, the molecule was classed as inactive in [6], in assay [9], in [7], in [2], in assay [8] and in assay [3]. Moreover, the outcome in assay [4] and in assay [5] was inactive.
For the molecule `Cc1ccccc1CO[C@@H]1C[C@@]2(C(C)C)CC[C@]1(C)O2`, the outcome in assay [5] was inactive.
Same read-out and setting: the entry for `ClC1=C(Cl)[C@]2(Cl)[C@@H]3[C@@H]4C[C@@H]([C@H]5O[C@@H]45)[C@@H]3[C@@]1(Cl)C2(Cl)Cl` is “inactive”.
For `c1cc2ccc3cccc4ccc(c1)c2c34`, the AC50 in assay [1] is 19.6 µM (active) and 15 µM (active). Also, the molecule was classed as inactive in [6], in assay [9], in [7], in assay [8], in assay [10] and in assay [3]. In assay [4], the result was inactive.
On to `CC#Cc1cc(C)nc(Nc2ccccc2)n1`, for which, in assay [5], the result was inactive.
On to `ClC(Cl)=C(c1ccc(Cl)cc1)c1ccc(Cl)cc1`, for which the molecule was classed as inactive in assay [1], in assay [7], in assay [8] and in [4].
In the case of `CCNc1nc(NC(C)C)nc(SC)n1`, the result in [5] was inactive.

By AC50 is commonly meant the concentration giving half of the maximal activity seen.
